Bioassay records deposited in PubChem BioAssay by The Scripps Research Institute Molecular Screening Center.
GPR151 ag – human GPR151 activation; PathHunter beta-arrestin GPR151 cells, luminescence; activation, % at 11.2 µM; 650,000 compounds, 1% hits; AID 1508602; in the data active means activation above about 4.9%;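 further: 0% = median of compound wells and 100% = cells with positive control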
MITF inh – blocks human microphthalmia-associated transcription factor; O75030; AlphaScreen MITF homodimerization, bead proximity signal; inhibition, % at 2.6 µM; 650,000 compounds, 0.91% hits; in the data active means inhibition above about 50%;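 further: 0% = vehicle wells with protein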
TEAD-YAP inh – TEAD-YAP interaction inhibition. HEK-TIYL cells, TEAD-Gal4/YAP UAS-luciferase luminescence. inhibition, % at 9.12 µM. 640,000 compounds, 1.4% hits. AID 1259422; in the data active means inhibition above about 32%;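 further: 0% = median of test compound wells and 100% = reference inhibitor wells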
FBW7 activator – activators of human E3 ligase FBW7; AlphaScreen FBW7–phospho-cyclin E peptide binding, activator screen; 650,000 compounds, 0.13% hits; Q969H0; normalized activity (activation), % at 26.1 µM; in the data active means normalized activity above about 1.9%;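 further: purified mutant Fbw7 with reduced substrate affinity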
GPR151 conf act – confirmation of human GPR151 activators; shares compounds with GPR151 ag; GPR151 PathHunter beta-arrestin cells, luminescence, 90 min; % of EA-reagent control over plate median; activation, % at 11.2 µM; 6,700 tested, under 10 active; AID 1508609;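 active means mean percent activation across replicates above the confirmation screen cutoff of 4.91%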
GPR119 counter – GPR119 activation, counter-screen for GPR151 activators. activation, % at 11.2 µM. 6,700 compounds, 0.3% hits. GPR119 PathHunter beta-arrestin cells, luminescence, 90 min; 0 = compound-well median, 100 = enzyme-acceptor control. shares compounds with GPR151 ag;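 active means mean percent activation in the counterscreen above 29.09%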;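 further: counterscreen on off-target GPR119 to flag nonselective hits from the GPR151 activator screen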
Target sequence (Q8TDV5 whole entry, looked up): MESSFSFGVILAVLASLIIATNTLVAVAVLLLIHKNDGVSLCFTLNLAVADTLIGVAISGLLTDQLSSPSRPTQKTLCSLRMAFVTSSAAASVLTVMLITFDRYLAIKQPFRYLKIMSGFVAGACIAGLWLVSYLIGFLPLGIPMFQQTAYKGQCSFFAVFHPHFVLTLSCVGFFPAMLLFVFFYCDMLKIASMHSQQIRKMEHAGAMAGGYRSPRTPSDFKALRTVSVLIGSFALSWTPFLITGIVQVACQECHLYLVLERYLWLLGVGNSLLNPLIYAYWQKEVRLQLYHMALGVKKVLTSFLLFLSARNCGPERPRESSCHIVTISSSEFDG
Numbers without * were called inactive; x = no result shown. Only some compounds are listed: those with a hit (about 3.4% of all), similar ones and a draw of the others.

SMILES	GPR151 ag	MITF inh	TEAD-YAP inh	FBW7 activator	GPR151 conf act	GPR119 counter
Cc1noc(C)c1-c1nc(NCCOc2ccccc2)c2ncn(CCN3CCCC3=O)c2n1	6.1*	11	5	0	0	-8
COc1ccc(-c2cnc3ccc(NC4CCOCC4)nn23)cc1OC	1	-9	2	0	x	x
COc1ccc(NC(=O)c2cc3nc(-c4ccc(Cl)cc4)cc(C(F)(F)F)n3n2)cn1	0	5	3	0	x	x
Cc1cc(OCC(O)CNC2CCCC2)ccc1C(C)C (centres undefined)	0	13	12	0	x	x
NC(=O)/C(=C\c1ccco1)NC(=O)c1ccccc1Br	6.6*	11	0	0	2	3
COc1ccc(NC(=O)CC2C(=O)N(c3ccc(Cl)cc3)C(=S)N2CCCN2CCOCC2)cc1 (centres undefined)	5.0*	11	1	0	0	19
CSc1cccc(CN2CCCC(CNC(=O)c3cccs3)C2)c1 (centres undefined)	-3	16	19	1	x	x
O=[N+]([O-])c1ccccc1S(=O)(=O)N1CCN(CC2CC=CCC2)CC1 (centres undefined)	1	31	2	0	x	x
COC(=O)c1ccc(Cn2cnc3c(nnn3-c3cc(C)cc(C)c3)c2=O)o1	5.0*	-14	-3	0	0	1
CC(C)Oc1cc(S(=O)(=O)N2CCCCC2)ccc1N	9.9*	6	1	0	-1	-16
CCCCCCCn1c(Cc2ccccc2)nc2ccccc21	5.8*	-1	-4	0	0	-1
COC(=O)C(NC(=O)c1ccc(Br)cc1)c1ccccc1 (centres undefined)	9.0*	-4	16	0	2	12
Cc1ccc(N(CC(O)CN2CCOCC2)S(=O)(=O)c2ccc([N+](=O)[O-])cc2)cc1 (centres undefined)	-1	5	9	0	x	x
CC1(CCC(=O)N2CCC(n3nccc3NC(=O)CCOc3ccccc3)CC2)CC1	2	7	1	0	x	x
COC(=O)c1ccccc1NC(=O)CCSCCC(=O)Nc1ccccc1C(=O)OC	6.3*	-4	1	0	-1	-7
Cc1ccc(C(C)C)c(OCCOCCN2CCNCC2)c1	1	-4	3	0	x	x
CCNc1nc(OC)nc(Oc2ccc(=O)n(-c3ccccc3)n2)n1	0	0	3	0	x	x
CCCn1ncc(CN2CCC(n3nccc3NC(=O)CCc3ccccc3)CC2)c1C	6.6*	19	-4	0	-1	-12
CCOC(=O)C1=C(C)NC2=C(C(=O)CC(C)(C)C2)C1c1cccc(OC)c1OC (centres undefined)	0	11	16	0	x	x
CCN(CC)C(=O)C1CCCN(c2cc(C(=O)NCc3nc4ccccc4[nH]3)ccn2)C1 (centres undefined)	6.6*	2	2	0	0	-2
CCOC(=O)C1CCCN(CCC(=O)Nc2ccccc2)C1 (centres undefined)	1	11	4	0	x	x
COc1ccccc1NCC(=O)N/N=C/c1cc(Br)ccc1O	9.8*	15	24	0	0	-18
COc1ccc(NC(=O)Nc2c3c(nn2C(C)(C)C)CSC3)cc1	5.5*	-7	-6	0	0	0
CCOc1ccccc1C1C(C(=O)OC)=C(N)OC2=C1C(=O)CCC2 (centres undefined)	6.0*	12	1	1	1	6
O=C(NCCN1CCOCC1)c1cccc(-n2ncc3cc(Nc4ccccc4Cl)ccc32)n1	4.9*	3	-2	0	1	-7
SMILES	GPR151 ag	MITF inh	TEAD-YAP inh	FBW7 activator	GPR151 conf act	GPR119 counter
CC(=O)n1cc(/C=c2\sc3nc4cc(C)c(C)cc4n3c2=O)c(-c2ccc(F)cc2)n1	6.1*	-12	-7	0	1	-7
O=C(O)CNc1ncnc2ccc(Br)cc12	-1	13	3	0	x	x
CCc1ccc(NC(=O)CSc2nc3cc4c(cc3c(=O)n2CCC(=O)NCCc2ccc(OC)c(OC)c2)OCO4)cc1	3	-9	13	0	x	x
CC(=O)C1=C(O)C(=O)N(C)C1c1ccc(Cl)cc1 (centres undefined)	1	-1	-2	0	x	x
COC(=O)C1=CN(C(C)C)C=C(C(=O)OC)C1c1ccc(Cl)cc1	0	-5	-14	1	x	x
CCNc1c(NC(=O)CC23CC4CC(CC(C4)C2)C3)c(=O)oc2ccccc12	1	18	-3	1	x	x
Cc1cc(=O)oc2cc(NC(=O)c3cccc(S(=O)(=O)N(C)c4ccccc4)c3)ccc12	2	-3	-2	0	x	x
